Our source for the Potency values is PubChem BioAssay (NCATS).

Records with an inconclusive call do not appear. The source made the active and inactive calls. Calls follow the shape of the dose curve; as a rule, active = well fitted inhibition curve with a large enough effect; inconclusive = small, poorly fitted or top-dose-only effect; inactive = flat fitted curve, though single readings scatter.

What all share (assay): qHTS profiling for inhibitors of Plasmodium falciparum proliferation (AID 504749); also: nearly all actives have a fitted effect of over 60% in size
Common to all, as to settings: P. falciparum in erythrocytes, SYBR Green DNA, 72 h; series mostly up to 28.7 µM
On the technique in general: In qHTS, concentration-response curves come from the screen itself.

The subject of one assay is AA1029. Summed up:
(§1)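 Three-day growth assay of blood-stage parasites in erythrocytes (0.3% parasitemia, 2.5% hematocrit) at 37 C, 5% CO2, quantified by SYBR Green DNA staining after overnight detergent lysis.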

In another assay the test system is AS120. In a few lines:
as §1

The subject of another assay is C2A. Summed up:
as §1

In another assay the test system is CP201. In a few lines:
as §1

The subject of the next assay is CP203. In a few lines:
as §1

The subject of the next assay is CP237. In a few lines: as §1
The test system of the next assay is CP250. In a few lines: as §1
The test system of another assay is CP256. In a few lines: as §1
A further assay concerns CP268. In a few lines:
as §1

Another assay concerns CP305. In a few lines: as §1
In a further assay the test system is CP315. Summed up:
as §1

The subject of the next assay is CP325. In a few lines: as §1
Another assay relates to DIV30. In a few lines: as §1
The subject of the next assay is HB3. Summed up:
as §1

A further assay relates to JCK. Summed up: as §1
A further assay concerns N140. In a few lines: as §1
The subject of the next assay is P94_40. Summed up: as §1
The test system of a further assay is PAD. Summed up: as §1
In the next assay the test system is SC27B. In a few lines: as §1
The next assay concerns TAB113. In a few lines:
as §1
Potency is read from the fitted curve at half-maximal effect.

For `CCCCC/C(C=O)=C/c1ccccc1`, the Potency result with AA1029, with AS120, in the assay on C2A, in the assay with CP201, in the assay with CP203 and with CP237 was “inactive” throughout. The Potency entry in the assay with CP250, with CP256, in the assay with CP268, in the assay with CP305, in the assay on CP315 and in the assay on CP325 was “inactive” throughout. The Potency result in the assay with DIV30, with HB3, in the assay with JCK, in the assay on N140, in the assay with P94_40 and in the assay on PAD was “inactive” in each case. The Potency result in the assay with SC27B and with TAB113 was “inactive” in each case.

Take `C[n+]1c2cc(N)ccc2cc2ccc(N)cc21`: the Potency with AA1029 was 0.708 µM (active); with AS120 it was 1 µM (active); in the assay with C2A it was 1 µM (active); in the assay on CP201, 1.69 µM (active); in the assay on CP203, 1.07 µM (active); in the assay with CP237 it was 0.282 µM (active). The Potency in the assay with CP250 was 1.12 µM (active); in the assay on CP256, 1 µM (active); in the assay on CP268, 0.757 µM (active); in the assay on CP305, 0.757 µM (active); in the assay with CP315 it was 2.13 µM (active); in the assay with CP325 it was 0.953 µM (active). Moreover, the Potency in the assay with DIV30 was 1.69 µM (active); in the assay with HB3, 0.447 µM (active); with JCK, 0.794 µM (active); in the assay with N140 it was 0.631 µM (active); with P94_40, 0.631 µM (active); in the assay on PAD, 1 µM (active). For the same compound, the Potency in the assay with SC27B is 1.58 µM (active); in the assay on TAB113, 0.891 µM (active).

Consider `CCC(C(=O)O)C1OC(C(C)C(O)C(C)C(=O)C(CC)C2OC3(C=CC(O)C4(CCC(C)(C5CCC(O)(CC)C(C)O5)O4)O3)C(C)CC2C)C(C)CC1C` (centres undefined), for which the Potency with AA1029 is 0.158 µM (active); with AS120, 0.0794 µM (active); in the assay on C2A, 0.126 µM (active); with CP201 it was 0.0953 µM (active); with CP203, 0.0379 µM (active); with CP237 it was 0.0562 µM (active). The Potency in the assay with CP250 is 0.199 µM (active); with CP256 it was 0.199 µM (active); in the assay with CP268, 0.0757 µM (active); in the assay on CP305, 0.0536 µM (active); in the assay with CP315 it was 0.0338 µM (active); in the assay on CP325 it was 0.0849 µM (active). Further, the Potency with DIV30 was 0.0675 µM (active); in the assay on HB3, 0.0794 µM (active); in the assay with JCK it was 0.199 µM (active); with N140, 0.141 µM (active); in the assay with P94_40, 0.0708 µM (active); in the assay with PAD, 0.224 µM (active). Besides, the Potency was 0.0891 µM (active) with SC27B and 0.0794 µM (active) with TAB113.

On to `C[C@H]1OC(OC2C(O)[C@@H](O)C(OC3C(O)[C@@H](O)C(O)O[C@@H]3CO)O[C@@H]2CO)[C@H](O)C(O)C1N[C@H]1C=C(CO)[C@@H](O)[C@H](O)C1O` (some centres undefined), for which the Potency result in the assay on AA1029, in the assay on AS120, with C2A, in the assay on CP201, with CP203 and in the assay with CP237 was “inactive” in each case. Moreover, the Potency entry with CP250, in the assay with CP256, in the assay with CP268, in the assay with CP305, in the assay with CP315 and in the assay on CP325 was “inactive” each time. For the same compound, the Potency entry in the assay on DIV30, with HB3, in the assay on JCK, with N140, in the assay on P94_40 and in the assay on PAD was “inactive” throughout. Moreover, the Potency result with SC27B and with TAB113 was “inactive” each time.

On to `OCC1O[C@H](Oc2ccc(O)cc2)C(O)C(O)C1O` (some centres undefined), for which the Potency result with AA1029, in the assay with AS120, in the assay with C2A, with CP201, in the assay on CP203 and with CP237 was “inactive” each time. Further, the Potency entry in the assay with CP250, in the assay on CP256, with CP268, in the assay with CP305, with CP315 and with CP325 was “inactive” in each case. For the same compound, the Potency result in the assay on DIV30, in the assay with HB3, with JCK, with N140, in the assay on P94_40 and in the assay with PAD was “inactive” each time. Besides, the Potency result in the assay on SC27B and with TAB113 was “inactive” throughout.

As for `C[C@H]1[C@@H](OC(=O)CCC(=O)O)OC2OC3(C)CC[C@H]4[C@H](C)CC[C@@H]1[C@@]24OO3` (some centres undefined), the Potency in the assay on AA1029 was 0.0063 µM (active); with AS120, 0.005 µM (active); with C2A it was 0.0032 µM (active); with CP201, 0.012 µM (active); in the assay on CP203, 0.0054 µM (active); with CP237, 0.0063 µM (active). For the same compound, the Potency in the assay with CP250 is 0.0045 µM (active); in the assay with CP256, 0.0071 µM (active); with CP268, 0.0054 µM (active); in the assay with CP305, 0.006 µM (active); with CP315 it was 0.012 µM (active); with CP325, 0.006 µM (active). For the same compound, the Potency is 0.0043 µM (active) in the assay on DIV30; 0.005 µM (active) in the assay with HB3; 0.0032 µM (active) in the assay on N140; 0.0022 µM (active) in the assay on P94_40; 0.0056 µM (active) in the assay with PAD; 0.005 µM (active) in the assay on SC27B. The Potency in the assay with TAB113 is 0.002 µM (active).

For the compound `O=C1[C@@H]2C[C@@H]3C[C@H]1C[C@@](O)(C3)C2`, the Potency result with AA1029, in the assay on AS120, in the assay with C2A, in the assay on CP201, with CP203 and with CP237 was “inactive” in each case. Besides, the Potency result in the assay on CP250, in the assay on CP256, with CP268, in the assay with CP305, with CP315 and with CP325 was “inactive” throughout. Also, the Potency entry in the assay on DIV30, in the assay on HB3, with JCK, in the assay with N140, with P94_40 and in the assay on PAD was “inactive” each time. Besides, the Potency entry in the assay with SC27B and with TAB113 was “inactive” each time.

In the case of `CNC(=O)C(N)CSC(C)C1=C(C)c2cc3[n-]c(cc4nc(cc5[n-]c(cc1n2)c(C)c5CCC(=O)O)C(CCC(=O)O)=C4C)c(C)c3C(C)SCC(N)C(=O)NC.[Fe+2]` (centres undefined), the Potency result with AA1029, in the assay on AS120, in the assay with C2A, with CP201, in the assay on CP203 and in the assay on CP237 was “inactive” throughout. Further, the Potency entry in the assay on CP250, in the assay with CP256, with CP268, with CP305, with CP315 and in the assay with CP325 was “inactive” in each case. Besides, the Potency result in the assay on DIV30, with HB3, with JCK, in the assay with N140, in the assay on P94_40 and in the assay with PAD was “inactive” in each case. Moreover, the Potency entry in the assay on SC27B and in the assay with TAB113 was “inactive” throughout.

Take `Cc1ccc(S(=O)(=O)NC(=O)NC(C)Cc2ccccc2)cc1` (centres undefined): the Potency entry in the assay on AA1029, in the assay with AS120, in the assay with C2A, with CP201, with CP203 and with CP237 was “inactive” in each case. Besides, the Potency result in the assay on CP250, in the assay on CP256, in the assay with CP268, with CP305, in the assay on CP315 and in the assay on CP325 was “inactive” throughout. Moreover, the Potency entry with DIV30, in the assay on HB3, in the assay with JCK, in the assay with N140, in the assay with P94_40 and in the assay on PAD was “inactive” in each case. Also, the Potency entry in the assay on SC27B and in the assay with TAB113 was “inactive” throughout.

With `COC(c1ccccc1)(c1ccccc1)C(Oc1nc(C)cc(C)n1)C(=O)O` (centres undefined), the Potency result with AA1029, with AS120, in the assay on C2A, with CP201, with CP203 and in the assay with CP237 was “inactive” in each case. Moreover, the Potency entry with CP250, in the assay on CP256, with CP268, in the assay with CP305, with CP315 and in the assay on CP325 was “inactive” throughout. Besides, the Potency result in the assay on DIV30, in the assay on HB3, in the assay with JCK, with N140, in the assay with P94_40 and in the assay on PAD was “inactive” in each case. For the same compound, the Potency result with SC27B and in the assay with TAB113 was “inactive” each time.

For `C[S+](C)CC[C@H](N)C(=O)O`, the Potency result in the assay with AA1029, with AS120, with C2A, in the assay on CP201, with CP203 and in the assay on CP237 was “inactive” throughout. Besides, the Potency entry in the assay with CP250, in the assay with CP256, in the assay on CP268, in the assay on CP305, with CP315 and with CP325 was “inactive” each time. Further, the Potency result in the assay on DIV30, with HB3, in the assay on JCK, in the assay on N140, in the assay with P94_40 and in the assay on PAD was “inactive” each time. Also, the Potency result in the assay with SC27B and with TAB113 was “inactive” in each case.
